{"source": "PubChem BioAssay (NCATS)", "note": "A number with no mark means an inactive call. The rule behind the calls is not given here. Potency is the fitted concentration of half-maximal effect.", "data": [{"system": "HIV-1 nucleocapsid protein NCp7 (binding to TG oligonucleotide)", "assay": "HIV Nucleocapsid (AID 346);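 note: potency is for inhibitors that block NC binding and lower polarization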", "conditions": "HIV-1 NC / fluorescein-TGTGTGTG probe, fluorescence polarization", "method_in_brief": "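Inhibition of nucleocapsid binding to single-stranded 5'-TGTGTGTG probe (10 nM) was measured by fluorescence polarization after 1 hr at room temperature with 100 nM protein under high-salt, zinc-containing, reducing conditions.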", "units": {"Potency": "µM"}, "values": [{"compound": "O=c1c(-c2ccc(Cl)cc2)nc2cnc(N3CCOCC3)nc2n1CCc1ccccc1", "Potency": "> 4"}, {"compound": "COCCn1c(=O)c(-c2ccc(Cl)cc2)nc2cnc(N3CCOCC3)nc21", "Potency": "> 20"}, {"compound": "COc1ccc(NC(=O)N2CCC3(CC2)CCN(S(C)(=O)=O)CC3)cc1", "Potency": "> 20"}, {"compound": "CC(=O)N1CCC2(CCCN(c3ccccn3)C2)CC1", "Potency": "> 20"}, {"compound": "COc1cccc(-c2nc(N3CCNCC3)c3ccccc3n2)c1", "Potency": "> 20"}, {"compound": "COc1ccccc1-c1ccc2ncnc(NCc3ccccc3)c2c1", "Potency": "> 20"}, {"compound": "COc1cccc(Cn2c(=O)c(CCc3ccccc3)nc3cnc(N4CCOCC4)nc32)c1", "Potency": "> 20"}, {"compound": "CN1CCN(c2ncc3nc(-c4cccs4)c(=O)n(Cc4ccc(F)cc4)c3n2)CC1", "Potency": "> 4"}, {"compound": "COCC(=O)N1CCC2(CC1)CCN(C(=O)NC(C)C)CC2", "Potency": "> 20"}, {"compound": "CN(C)Cc1ccccc1-c1cc(N(C)Cc2ccco2)ncn1", "Potency": "> 20"}, {"compound": "COCCn1c(=O)c(-c2cn(C)c3ccccc23)nc2cnc(Oc3cccc(Cl)c3)nc21", "Potency": "> 20"}, {"compound": "O=c1c(-c2cc(F)cc(F)c2)nc2cnc(N3CCNCC3)nc2n1-c1ccccc1", "Potency": "> 20"}, {"compound": "O=C(Nc1ccccc1)N1CC2(CCN(C(=O)c3cccc(F)c3)CC2)C1", "Potency": "> 20"}, {"compound": "COc1ccc(Oc2ncc3nc(CCc4ccccc4)c(=O)n(C[C@H]4CCCO4)c3n2)cc1", "Potency": "> 20"}, {"compound": "N#Cc1cccc(NC(=O)N2CC[C@@]3(CCCNC3)C2)c1", "Potency": "> 20"}, {"compound": "O=C(Oc1ccccc1)N1CCC2(CC1)CN(c1ccccn1)C2", "Potency": "> 20"}, {"compound": "COc1ncc2nc(-c3ccccc3)c(=O)n(C[C@H]3CCCO3)c2n1", "Potency": "> 20"}, {"compound": "O=c1c(-c2cccc(F)c2)nc2cncnc2n1Cc1ccccc1", "Potency": "> 20"}, {"compound": "CC(=O)N1CCC[C@@]2(CCN(Cc3cc(C(F)(F)F)cc(C(F)(F)F)c3)C2)C1", "Potency": "> 20"}, {"compound": "O=c1c(-c2ccccc2)nc2cncnc2n1-c1ccccc1", "Potency": "> 20"}, {"compound": "COCCn1c(=O)c(-c2cccc(C#N)c2)nc2cnc(OC)nc21", "Potency": "> 20"}, {"compound": "Cn1cc(-c2nc3cnc(N4CCNCC4)nc3n(CCc3ccccc3)c2=O)c2ccccc21", "Potency": "> 4"}, {"compound": "COc1ccc(-n2c(=O)cnc3cnc(N(C)C)nc32)cc1", "Potency": "> 20"}, {"compound": "CNc1ccnc(-c2c(C)noc2C)n1", "Potency": "> 20"}, {"compound": "COC(=O)N1CCC2(CCN(Cc3cc(C(F)(F)F)cc(C(F)(F)F)c3)CC2)CC1", "Potency": "> 20"}, {"compound": "CN(C)C(=O)c1ccc(-c2ccc3ncnc(Nc4ccccc4)c3c2)cc1", "Potency": "> 20"}, {"compound": "FC(F)(F)c1ccccc1-c1cncnc1NCc1cccs1", "Potency": "> 20"}, {"compound": "COC(=O)N1CCC2(CC1)CN(c1ccccc1)C2", "Potency": "> 20"}, {"compound": "COc1ccc(-n2c(=O)c(-c3cccs3)nc3cncnc32)cc1", "Potency": "> 20"}, {"compound": "COc1ccccc1CNc1ncnc2ccc(-c3ccc(C(=O)N(C)C)cc3)cc12", "Potency": "> 20"}, {"compound": "CCNc1ncc2nc(-c3ccc(F)cc3)c(=O)n(-c3ccccc3)c2n1", "Potency": "> 20"}, {"compound": "COCCn1c(=O)c(-c2cn(C)c3ccccc23)nc2cnc(Oc3ccccc3)nc21", "Potency": "> 20"}, {"compound": "O=c1c(-c2cccs2)nc2cnc(Oc3cccc(Cl)c3)nc2n1C[C@H]1CCCO1", "Potency": "> 20"}, {"compound": "COc1cccc(Nc2ncc3nc(C)c(=O)n(CCC#N)c3n2)c1", "Potency": "> 20"}, {"compound": "CN(C)C(=O)c1ccc(-c2ccc3ncnc(N4CCNCC4)c3c2)cc1", "Potency": "> 20"}, {"compound": "COCCn1c(=O)c(CCc2ccccc2)nc2cnc(N3CCOCC3)nc21", "Potency": "> 20"}, {"compound": "Cc1nc2cnc(N(C)C)nc2n(C)c1=O", "Potency": "> 20"}, {"compound": "COc1ccc(-c2nc3cnc(N(C)C)nc3n(C3CC3)c2=O)cc1", "Potency": "> 20"}, {"compound": "Cc1noc(C)c1-c1nccc(NCc2cccnc2)n1", "Potency": "> 20"}, {"compound": "COc1ccccc1CNc1nc(-c2cccc(C#N)c2)nc2ccccc12", "Potency": "> 20"}]}]}
